In PubChem BioAssay AID1159580 (chemical genetic matrix, 2015):
Where “and” joins values, the source holds several entries; their conditions need not be identical. Equal values may be shown once. About 2,000 (36%) of roughly 5,500 compounds were called active. Inconclusive results (about 18%) are left out. Rule as the data show it: active = normalized growth mostly below about 0.91 (no sharp cut-off); inconclusive = no clear call, values can overlap the other calls; inactive = mostly above about 0.92. Some of the results follow.

Assay: chemical genetic growth profiling, strain panel (AID 1159580);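 also: tested at 20 µM; growth read once vehicle control cultures reached saturation at 30 °C; 1 = growth at the plate median or of vehicle wells; lower values mean less growth of the strain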
Conditions: S. cerevisiae deletion strains, growth OD

Measured: normalized growth

CC(=O)O[C@H]1C[C@@]2(C)[C@@H](C[C@@H](O)C3[C@]2(C)CC[C@H]2[C@H](C)[C@H](O)CC[C@]32C)/C1=C(/CCC=C(C)C)C(=O)O (stereo partly drawn)
inactive: locus YAL013W, strain DEP1, active compounds read low 1.02 | locus YAL021C, strain ccr4, active compounds read low 1.02 | locus YAL026C, strain drs2, active compounds read low 1.01 | locus YAL030W, strain snc1, active compounds read low 1.03 | locus YBL061C, strain skt5, active compounds read low 1.04 | locus YBR009C, strain hhf1, active compounds read low 1.02 | locus YBR021W, strain FUR4, active compounds read low 1.04 | locus YBR023C, strain chs3, active compounds read low 1.04 | locus YBR171W, strain sec66, active compounds read low 1.01 | locus YBR229C, strain ROT2, active compounds read low 1.01 | locus YBR231C, strain swc5, active compounds read low 0.988 | locus YBR279W, strain paf1, active compounds read low 1.03 | locus YCL011C, strain gbp2, active compounds read low 1.01 | locus YCL016C, strain dcc1, active compounds read low 1.05 | locus YCL029C, strain bik1, active compounds read low 1.03 | locus YCL061C, strain MRC1, active compounds read low 1.02 | locus YCL069W, strain vba3, active compounds read low 1.01 | locus YCR088W, strain abp1, active compounds read low 1.01 | locus YDL005C, strain med2, active compounds read low 1.04 | locus YDL035C, strain GPR1, active compounds read low 0.989 | locus YDL040C, strain nat1, active compounds read low 1.02 | locus YDL074C, strain BRE1, active compounds read low 1.03 | locus YDL101C, strain DUN1, active compounds read low 1.01 | locus YDL134C, strain PPH21, active compounds read low 1 | locus YDL185W, strain tfp1, active compounds read low 1.01 | locus YDL192W, strain arf1, active compounds read low 1.03 | locus YDR001C, strain nth1, active compounds read low 1 | locus YDR069C, strain doa4, active compounds read low 1.03 | locus YDR101C, strain arx1, active compounds read low 1.02 | locus YDR137W, strain rgp1, active compounds read low 1 | locus YDR150W, strain NUM1, active compounds read low 1.02 | locus YDR159W, strain sac3, active compounds read low 0.989 | locus YDR162C, strain NBP2, active compounds read low 1 | locus YDR195W, strain ref2 1.03 | locus YDR297W, strain sur2, active compounds read low 1.02 | locus YDR318W, strain mcm21, active compounds read low 1.03 | locus YDR334W, strain swr1, active compounds read low 1.02 | locus YDR335W, strain msn5, active compounds read low 1.04 | locus YDR388W, active compounds read low 1.04 | locus YDR392W, strain spt3, active compounds read low 0.998 | locus YDR502C, strain sam2, active compounds read low 1.04 | locus YEL003W, strain gim4, active compounds read low 0.998 | locus YEL037C, strain rad23, active compounds read low 1 | locus YEL061C, strain CIN8 (second series), active compounds read low 1.01 | locus YEL061C, strain CIN8, active compounds read low 1.01 | locus YER015W, strain faa2, active compounds read low 1.03 | locus YER016W, strain bim1, active compounds read low 1.01 | locus YER110C, active compounds read low 1.02 | locus YER111C, strain swi4, active compounds read low 1.03 | locus YER155C, strain BEM2 (second series), active compounds read low 1.01 | locus YER155C, strain BEM2, active compounds read low 1.01 | locus YER167W, strain BCK2, active compounds read low 1.02 | locus YFR010W, strain ubp6, active compounds read low 1.02 | locus YGL078C, strain dbp3, active compounds read low 1.04 | locus YGL086W, strain mad1, active compounds read low 1.01 | locus YGL167C, strain pmr1, active compounds read low 1.02 | locus YGL173C, strain kem1, active compounds read low 1.01 | locus YGL227W, strain vid30, active compounds read low 1.01 | locus YGL240W, strain doc1, active compounds read low 1.01 | locus YGL248W, strain PDE1, active compounds read low 1.01 | locus YGL253W, strain hxk2, active compounds read low 1.01 | locus YGR078C, strain PAC10, active compounds read low 1.02 | locus YGR135W, strain pre9, active compounds read low 1.06 | locus YGR229C, strain SMI1, active compounds read low 1.02 | locus YGR252W, strain gcn5, active compounds read low 1.02 | locus YHR013C, strain ard1, active compounds read low 1.08 | locus YHR027C, strain rpn1, active compounds read low 1.03 | locus YHR030C, strain SLT2, active compounds read low 1.02 and 0.951 | locus YHR079C, strain IRE1 (second series), active compounds read low 1.01 | locus YHR079C, strain IRE1, active compounds read low 0.959 | locus YHR094C, strain hxt1, active compounds read low 1.03 | locus YHR129C, strain ARP1, active compounds read low 1.01 | locus YHR142W, strain chs7, active compounds read low 1.04 | locus YHR200W, strain rpn10, active compounds read low 1.05 | locus YIL066C, strain RNR3, active compounds read low 1.01 | locus YIL073C, strain SPO22, active compounds read low 1.03 | locus YIL125W, strain kgd1, active compounds read low 1.03 | locus YIR030C, strain dcg1, active compounds read low 1.04 | locus YJL092W, strain hpr5, active compounds read low 1.01 | locus YJL095W, strain BCK1 (second series), active compounds read low 1.03 | locus YJL095W, strain BCK1, active compounds read low 1.03 and 0.977 | locus YJL115W, strain asf1, active compounds read low 1.03 | locus YJL129C, strain trk1, active compounds read low 1.03 | locus YJL134W, strain LCB3, active compounds read low 1.01 | locus YJL154C, strain vps35, active compounds read low 0.993 | locus YJL164C, strain tpk1, active compounds read low 1.06 | locus YJL166W, strain qcr8, active compounds read low 1.08 | locus YJL168C, strain set2, active compounds read low 1.02
